Results with a measured potency or affinity are listed apart.

The subject of test [1] is Staphylococcus aureus. The following applies: Concentration 32 ug.mL-1;; ASSAY_TEST Inhibition of Bacterial Growth; detection method Absorption (OD600); MEDIA CAMHB; plate type 384well; NBS; CORNING #3640; time 18 hr.
In test [2] the test system is Escherichia coli. Particulars: Concentration 32 ug.mL-1;; ASSAY_TEST Inhibition of Bacterial Growth; detection method Absorption (OD600); MEDIA CAMHB; plate type 384well; NBS; CORNING #3640; time 18 hr.

As for `CCOC(=O)c1ccc(NC(=O)Cn2nc3ccc(C(=O)Nc4cccc(C)c4)cn3c2=O)cc1`, the Inhibition is reported as 1.34% in test [1] and -4.77% in test [2].
As to `CCCN(C)c1nccn2c(=O)n(CC(=O)Nc3cccc(C(F)(F)F)c3)nc12`, the Inhibition is 6.48% in test [1] and 3.02% in test [2].
With `COC(=O)c1ccc(NC(=O)Cn2nc3ccc(C(=O)NCc4ccccc4)cn3c2=O)cc1`, the Inhibition in test [1] is recorded as 12.92%; in test [2] it was -2.38%.
Consider `COc1cccc(NC(=O)Cn2nc3c(Sc4ccccc4)nccn3c2=O)c1`, for which the values for the Inhibition in test [1] and in test [2] were 6.76% and 0.48%, respectively.
In the case of `COc1cccc(CNC(=O)CSc2nnc3c4cc(-c5cc(C)ccc5C)nn4ccn23)c1OC`, the Inhibition in test [1] is 5.75%; in test [2] it was -5.6%.
Regarding `O=C(Cn1nc2ccc(-c3ccc(Cl)cc3)nn2c1=O)NC1CCCC1`, the Inhibition in test [1] came out at 12.95%; in test [2], 1.75%.
The matching figures for `Cc1ccc(Oc2nccn3c(=O)n(CC(=O)Nc4ccc(C)cc4Cl)nc23)cc1`: 6.09% and 0.24%.
For the compound `CCc1ccccc1Sc1nccn2c(=O)n(CC(=O)Nc3ccc(OC)cc3)nc12`, the Inhibition in test [1] is recorded as -2.16%; in test [2], -10.01%.
On the same counts, the results for `O=c1n(Cc2cccc(Br)c2)nc2ccc(-c3ccccc3)nn12` are 4.53% and -3.48%.
On the same counts, the results for `Cc1ccc(NC(=O)Cn2nc3c4cc(-c5ccc(Cl)cc5)nn4ccn3c2=O)cc1F` are 11.6% and 6.51%.
As for `O=C(Cn1nc2ccc(SCc3ccc(Cl)cc3)nn2c1=O)Nc1ccc2c(c1)OCO2`, the Inhibition in test [1] is on record as 9.4%; in test [2] it was -2.43%.
On the same counts, the results for `Cc1ccc(NC(=O)CSc2nc3ccccc3n3c(C)nnc23)c(Br)c1` are 15.19% and -2.51%.
`Cc1cc2nn(CC(=O)Nc3ccc(F)cc3Cl)c(=O)n2c(Nc2ccc(F)cc2)n1`: the values for the Inhibition in test [1] and in test [2] were 4.61% and -0.12%, respectively.
In the case of `CC(=O)c1cccc(NC(=O)Cn2c(=O)c3nnc(C(C)C)n3c3ccccc32)c1`, the figures for the Inhibition in test [1] and in test [2] were 9.36% and 0.14%, respectively.
As to `COc1ccc(-c2cc3c4nn(CC(=O)Nc5ccc(C)c(F)c5)c(=O)n4ccn3n2)cc1`, the results for the Inhibition in test [1] and in test [2] were 0.97% and 2.58%, respectively.
With `CCc1ccccc1NC(=O)Cn1nc2c(SC3CCCCC3)nccn2c1=O`, the results for the Inhibition in test [1] and in test [2] were 7.59% and -2.96%, respectively.
Turning to `COc1cccc(-n2ccn3c(SCC(=O)NCc4ccco4)nnc3c2=O)c1`, the Inhibition in test [1] is 13.02%; in test [2], -1.73%.

For the origin of these results see ChEMBL document CHEMBL4513146, “CO-ADD screening of Karazin Kharkiv National University (Ukraine) compounds”.
